# Measurements reported in ChEMBL document CHEMBL3988442, “University of Dundee, Small-Polar-MMV Screening Library” (2021).
# For some assays here: Measured potencies and affinities stand elsewhere.
# Columns and labels:
# Set-up in all cases: scale not given: direction of the effect not stated beside the values
# [1] = target: Protein translocase subunit SecA (Escherichia coli (strain K12)) (UniProt P10408); test: Assay to Identify E. coli SecA ATPase Inhibitors; assay type: functional; details: 30 µM
# Sequence of Protein translocase subunit SecA (Escherichia coli (strain K12)) (P10408 whole entry): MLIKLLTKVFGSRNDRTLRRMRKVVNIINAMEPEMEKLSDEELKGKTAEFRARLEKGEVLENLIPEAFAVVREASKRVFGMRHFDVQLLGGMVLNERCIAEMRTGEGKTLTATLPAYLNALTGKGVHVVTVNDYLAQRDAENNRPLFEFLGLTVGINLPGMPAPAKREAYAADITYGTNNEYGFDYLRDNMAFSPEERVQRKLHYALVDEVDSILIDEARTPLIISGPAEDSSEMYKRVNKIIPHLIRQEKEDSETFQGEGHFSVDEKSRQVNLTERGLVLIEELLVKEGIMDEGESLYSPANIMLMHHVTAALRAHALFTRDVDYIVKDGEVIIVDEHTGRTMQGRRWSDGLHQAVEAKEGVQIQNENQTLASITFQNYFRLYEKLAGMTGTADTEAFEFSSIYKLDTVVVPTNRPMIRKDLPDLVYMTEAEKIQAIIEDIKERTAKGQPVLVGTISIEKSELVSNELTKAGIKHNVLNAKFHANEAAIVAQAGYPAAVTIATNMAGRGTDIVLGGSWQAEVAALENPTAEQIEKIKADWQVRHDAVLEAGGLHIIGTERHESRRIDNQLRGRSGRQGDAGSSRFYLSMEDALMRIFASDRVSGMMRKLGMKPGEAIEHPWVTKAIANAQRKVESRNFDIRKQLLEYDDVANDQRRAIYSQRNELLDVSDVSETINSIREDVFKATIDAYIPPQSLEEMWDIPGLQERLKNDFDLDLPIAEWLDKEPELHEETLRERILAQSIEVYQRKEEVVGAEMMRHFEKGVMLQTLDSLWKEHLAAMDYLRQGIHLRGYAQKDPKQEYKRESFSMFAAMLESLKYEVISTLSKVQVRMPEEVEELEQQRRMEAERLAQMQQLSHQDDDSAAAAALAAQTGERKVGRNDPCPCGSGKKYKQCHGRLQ
# [2] = target: T1, Ubiquitin-activating enzyme e1, putative (Leishmania donovani (strain BPK282A1)) (UniProt E9BSI1); test: Leishmania donovani Ubiquitin Activating Enzyme (LdE1); assay type: functional; details: 30 µM
# T1 sequence (whole entry): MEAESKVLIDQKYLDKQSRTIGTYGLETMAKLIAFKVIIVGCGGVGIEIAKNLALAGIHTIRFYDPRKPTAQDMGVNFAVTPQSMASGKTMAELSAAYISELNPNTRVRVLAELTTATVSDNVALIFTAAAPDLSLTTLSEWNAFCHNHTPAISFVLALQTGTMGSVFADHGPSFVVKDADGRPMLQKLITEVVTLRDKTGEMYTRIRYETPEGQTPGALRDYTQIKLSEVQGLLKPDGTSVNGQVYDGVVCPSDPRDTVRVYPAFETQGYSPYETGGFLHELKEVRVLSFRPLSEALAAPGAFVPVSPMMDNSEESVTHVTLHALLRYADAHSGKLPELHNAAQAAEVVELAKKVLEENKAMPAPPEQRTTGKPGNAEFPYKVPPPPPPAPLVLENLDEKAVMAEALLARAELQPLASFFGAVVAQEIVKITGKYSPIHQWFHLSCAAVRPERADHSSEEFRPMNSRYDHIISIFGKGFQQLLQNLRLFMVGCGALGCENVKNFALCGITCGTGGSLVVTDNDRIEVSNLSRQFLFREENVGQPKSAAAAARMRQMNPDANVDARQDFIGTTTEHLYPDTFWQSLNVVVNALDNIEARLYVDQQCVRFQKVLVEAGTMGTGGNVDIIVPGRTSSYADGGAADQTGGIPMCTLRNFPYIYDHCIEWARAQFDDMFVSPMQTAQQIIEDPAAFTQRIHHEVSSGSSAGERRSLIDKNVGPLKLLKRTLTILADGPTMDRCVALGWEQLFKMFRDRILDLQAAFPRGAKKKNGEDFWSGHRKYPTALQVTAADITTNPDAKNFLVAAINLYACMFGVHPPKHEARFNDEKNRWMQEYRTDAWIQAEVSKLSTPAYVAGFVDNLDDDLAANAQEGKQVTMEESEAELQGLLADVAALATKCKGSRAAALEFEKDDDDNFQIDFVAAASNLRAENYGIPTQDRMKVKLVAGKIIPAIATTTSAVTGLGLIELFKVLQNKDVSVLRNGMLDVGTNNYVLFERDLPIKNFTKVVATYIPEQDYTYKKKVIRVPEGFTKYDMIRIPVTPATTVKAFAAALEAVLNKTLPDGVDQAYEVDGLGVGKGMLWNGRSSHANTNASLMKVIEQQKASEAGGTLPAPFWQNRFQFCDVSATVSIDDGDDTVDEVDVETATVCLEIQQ
# [3] = target: AMP-activated protein kinase, AMPK (Homo sapiens) (UniProt P54646+O43741+P54619+Q9UGJ0+Q9Y478+Q13131+Q9UGI9); test: AMP-dependent Kinase enzyme assay. An in vitro enzyme assay that detects ADP turnover that is directly proportional to AMPK activity. This uses naive AMPK that is activated during the assay with MK-8722; assay type: functional; details: 30 µM
# [4] = target: Sialic acid-binding Ig-like lectin 9 (Homo sapiens) (UniProt Q9Y336); test: Hs-Siglec9 ALPHAscreen SOP 20170721; details: 10 µM
# Sequence of Sialic acid-binding Ig-like lectin 9 (Homo sapiens) (Q9Y336 whole entry): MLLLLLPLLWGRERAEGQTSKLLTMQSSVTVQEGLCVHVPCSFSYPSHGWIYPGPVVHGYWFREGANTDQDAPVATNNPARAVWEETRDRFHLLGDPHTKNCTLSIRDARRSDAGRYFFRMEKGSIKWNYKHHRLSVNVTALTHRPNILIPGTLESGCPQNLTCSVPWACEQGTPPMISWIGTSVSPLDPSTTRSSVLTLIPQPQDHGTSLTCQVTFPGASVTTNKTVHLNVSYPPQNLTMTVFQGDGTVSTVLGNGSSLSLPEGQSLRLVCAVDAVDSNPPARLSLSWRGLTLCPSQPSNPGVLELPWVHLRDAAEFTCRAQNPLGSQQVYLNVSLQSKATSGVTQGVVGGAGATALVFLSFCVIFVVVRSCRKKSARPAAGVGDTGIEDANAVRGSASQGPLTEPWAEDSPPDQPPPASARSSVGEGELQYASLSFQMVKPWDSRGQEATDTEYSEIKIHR
# [5] = test system: Trypanosoma cruzi; test: Trypanosoma cruzi phosphomannomutase and mannose-1-phosphate guanylyltransferase assay; assay type: functional; details: 10 µM
# [6] = target: T2, Arginase-2, mitochondrial (Homo sapiens) (UniProt P78540); test: in vitro enzyme assay to detect the production of urea directly proportional to the activity of Arginase II; assay type: functional; details: 33.3 µM; further: in the data most compounds retested in dose-response had high values
# T2 sequence (whole entry): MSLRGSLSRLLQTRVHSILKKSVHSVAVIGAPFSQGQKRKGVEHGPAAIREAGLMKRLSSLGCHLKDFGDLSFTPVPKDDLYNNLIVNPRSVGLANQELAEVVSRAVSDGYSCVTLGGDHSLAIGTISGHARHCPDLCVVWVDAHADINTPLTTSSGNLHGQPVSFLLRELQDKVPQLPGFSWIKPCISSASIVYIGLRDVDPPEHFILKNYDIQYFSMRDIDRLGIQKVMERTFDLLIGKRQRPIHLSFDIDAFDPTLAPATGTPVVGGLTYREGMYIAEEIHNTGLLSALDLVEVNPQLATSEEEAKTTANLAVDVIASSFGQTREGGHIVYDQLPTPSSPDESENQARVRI
# [7] = target: T3, Proteasome subunit beta (Trypanosoma cruzi) (UniProt O96673); test: Trypanosoma cruzi proteasome chymotrypsin-like activity (TcProtChymo) assay.; further: in the data most compounds retested in dose-response had high values; assay type: functional; details: 9.37 µM
# T3 sequence (whole entry): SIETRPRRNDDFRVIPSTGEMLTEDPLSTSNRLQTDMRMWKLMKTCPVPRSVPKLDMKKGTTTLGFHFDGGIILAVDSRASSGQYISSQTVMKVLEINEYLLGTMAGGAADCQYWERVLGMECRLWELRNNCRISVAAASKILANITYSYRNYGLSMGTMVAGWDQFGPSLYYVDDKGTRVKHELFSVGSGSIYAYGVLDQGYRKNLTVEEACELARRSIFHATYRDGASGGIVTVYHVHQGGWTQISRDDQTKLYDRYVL
# [8] = organism: Homo sapiens; test: To identify inhibition of the IFN signalling (Jak-Stat) pathway via expression of an eGFP reporter gene under the control of an IFN-stimulated response element (ISRE) containing MxA promoter.; assay type: functional; details: 30 µM
# [9] = target: T4, Tyrosyl-tRNA synthetase, putative (Trypanosoma cruzi (strain CL Brener)) (UniProt Q4DSP6); test: Trypanosoma cruzi tyrosyl tRNA synthetase (TcYRS) _High Tyrosine SOP; assay type: functional; details: 30 µM; further: in the data most compounds retested in dose-response had high values
# T4 sequence (whole entry): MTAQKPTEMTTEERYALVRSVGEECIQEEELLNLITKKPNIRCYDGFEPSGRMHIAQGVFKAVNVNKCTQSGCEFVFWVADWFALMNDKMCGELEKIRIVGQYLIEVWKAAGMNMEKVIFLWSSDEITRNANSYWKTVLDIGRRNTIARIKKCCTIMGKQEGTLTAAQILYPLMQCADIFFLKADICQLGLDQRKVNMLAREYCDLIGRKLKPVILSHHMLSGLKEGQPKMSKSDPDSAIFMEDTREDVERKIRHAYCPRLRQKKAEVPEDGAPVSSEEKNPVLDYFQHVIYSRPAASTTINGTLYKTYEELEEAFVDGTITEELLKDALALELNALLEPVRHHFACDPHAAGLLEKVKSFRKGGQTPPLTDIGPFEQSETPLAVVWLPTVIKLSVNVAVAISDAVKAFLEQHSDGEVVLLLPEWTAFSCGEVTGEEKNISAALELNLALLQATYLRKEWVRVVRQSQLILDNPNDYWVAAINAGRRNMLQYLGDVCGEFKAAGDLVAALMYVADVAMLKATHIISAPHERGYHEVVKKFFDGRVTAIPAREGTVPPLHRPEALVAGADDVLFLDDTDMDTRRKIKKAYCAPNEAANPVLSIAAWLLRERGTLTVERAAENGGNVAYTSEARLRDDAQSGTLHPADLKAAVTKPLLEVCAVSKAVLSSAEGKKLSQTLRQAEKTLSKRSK
# [10] = target: T4, Tyrosyl-tRNA synthetase, putative (Trypanosoma cruzi (strain CL Brener)); test: Trypanosoma cruzi tyrosyl tRNA synthetase (TcYRS) SOP; assay type: functional; details: 30 µM
# [11] = target: Chromo domain-containing protein 1 (Saccharomyces cerevisiae (strain ATCC 204508 / S288c) (Baker's yeast)) (UniProt P32657); test: ScCHD-1 Enzyme Inhibition Assay; assay type: functional; details: 30 µM; further: in the data most compounds retested in dose-response had high values
# Sequence of Chromo domain-containing protein 1 (Saccharomyces cerevisiae (strain ATCC 204508 / S288c) (Baker's yeast)) (P32657 whole entry, the tested form may be a part): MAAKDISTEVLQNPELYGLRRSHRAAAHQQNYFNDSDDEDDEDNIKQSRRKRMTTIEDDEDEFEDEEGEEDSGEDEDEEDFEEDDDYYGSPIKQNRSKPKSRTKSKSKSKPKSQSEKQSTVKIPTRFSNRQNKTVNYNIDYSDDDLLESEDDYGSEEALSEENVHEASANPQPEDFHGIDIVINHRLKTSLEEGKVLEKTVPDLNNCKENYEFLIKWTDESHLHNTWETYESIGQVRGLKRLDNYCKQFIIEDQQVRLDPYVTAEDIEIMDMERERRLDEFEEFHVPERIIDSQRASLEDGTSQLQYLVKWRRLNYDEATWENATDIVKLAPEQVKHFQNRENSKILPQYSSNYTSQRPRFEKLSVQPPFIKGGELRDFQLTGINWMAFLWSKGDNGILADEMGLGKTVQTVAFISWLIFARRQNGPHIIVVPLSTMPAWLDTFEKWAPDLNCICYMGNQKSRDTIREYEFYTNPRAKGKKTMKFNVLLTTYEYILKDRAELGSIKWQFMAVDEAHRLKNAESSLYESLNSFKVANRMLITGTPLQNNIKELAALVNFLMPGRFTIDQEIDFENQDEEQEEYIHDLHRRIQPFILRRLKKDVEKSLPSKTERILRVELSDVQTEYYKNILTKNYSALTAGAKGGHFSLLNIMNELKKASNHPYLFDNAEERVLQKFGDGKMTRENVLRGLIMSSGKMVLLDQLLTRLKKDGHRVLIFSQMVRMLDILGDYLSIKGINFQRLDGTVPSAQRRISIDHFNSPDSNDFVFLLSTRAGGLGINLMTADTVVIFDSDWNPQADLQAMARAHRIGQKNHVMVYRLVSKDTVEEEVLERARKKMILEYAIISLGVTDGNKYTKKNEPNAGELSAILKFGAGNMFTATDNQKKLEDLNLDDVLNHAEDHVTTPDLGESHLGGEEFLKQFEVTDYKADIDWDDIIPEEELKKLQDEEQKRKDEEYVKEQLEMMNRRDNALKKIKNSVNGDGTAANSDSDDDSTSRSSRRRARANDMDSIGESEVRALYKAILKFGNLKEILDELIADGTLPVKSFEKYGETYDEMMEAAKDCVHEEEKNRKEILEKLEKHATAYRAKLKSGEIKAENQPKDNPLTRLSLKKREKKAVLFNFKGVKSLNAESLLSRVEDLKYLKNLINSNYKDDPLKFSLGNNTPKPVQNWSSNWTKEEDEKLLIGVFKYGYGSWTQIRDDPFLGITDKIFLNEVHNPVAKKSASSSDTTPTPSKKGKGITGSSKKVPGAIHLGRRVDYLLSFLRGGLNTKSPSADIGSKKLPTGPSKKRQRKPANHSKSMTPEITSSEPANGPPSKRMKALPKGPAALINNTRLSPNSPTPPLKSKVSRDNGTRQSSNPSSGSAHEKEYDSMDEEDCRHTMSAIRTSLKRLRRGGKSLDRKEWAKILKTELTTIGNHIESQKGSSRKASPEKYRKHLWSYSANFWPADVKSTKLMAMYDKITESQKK
SMILES,Percent Effect [1] [%],Percent Effect [2] [%],Percent Effect [3] [%],Percent Effect [4] [%],Percent Effect [5] [%],Percent Effect [6] [%],Percent Effect [7] [%],Percent Effect [8] [%],Percent Effect [9] [%],Percent Effect [10] [%],Percent Effect [11] [%]
CCn1cc(N)c(C(=O)NCc2cnn(C)c2)n1,-3.38,5.2,2.98,0.256,-1.48,-8.28,9.48,-5.92,6.45,11.1,1.02
O=S(=O)(NC1=NCN(CCc2cccs2)CN1)c1ccccc1,-3.47,9.33,1.7,2.24,6.29,-11.1,18.3,19.6,5.29,12.8,-7.27
CC(NC(=O)NCCCN1CCCCCC1)c1nncn1C (stereo unspecified),-2.66,10.8,-6.67,18.7,6.78,-6.47,-5.03,18,5.94,18.3,-3.61
Cn1cnnc1S(=O)(=O)C1CCN(S(=O)(=O)C2CC2)CC1,-2.77,-2.74,14.5,1.56,-3.72,-2.27,9.41,-3.78,-3.23,2.5,-1.03
CCn1c(CN(C)C)nnc1C1CCN(c2ccnc(C)c2)CC1,-0.496,6.94,-2.58,-2.36,-1.85,2.65,21.1,-1.07,5.26,5.13,-1.27
Cn1cccc1C(CNC(=O)c1ccc(F)cc1F)N1CCCCCC1 (stereo unspecified),-3.52,15.6,-9.64,-10.9,6.21,-3.23,17.9,11,8.47,21.8,-12.6
COCc1noc(C2(c3ccc(Br)cc3)CCOCC2)n1,-2.85,-2.7,1.95,-4.39,-6.95,1.91,9.83,4.48,-1.59,4.88,-3.06
Cc1nnc(CCNC2CCN(c3ncnc4c(C)csc34)CC2)s1,-3.21,7.79,3.06,11,7.77,-2.76,12.8,40.2,8.6,16.1,-8.66
Cn1ccnc1COc1ccc(CN2CCN(CCO)CC2)cc1,-4.05,20.8,-12.5,-0.317,-3.18,-3.2,5.07,29.4,10.7,2.44,-9.14
O=C(NCCNc1ncccn1)C1CCN(C(=O)C2CC2)CC1,-2.16,13.5,5.28,-1.97,-4.55,5.36,0.718,13.2,6.93,13.4,3.86
Cc1cnn(CC2CCCCN2Cc2nnc(-c3ccco3)o2)c1 (stereo unspecified),-5.16,13.5,-9.36,20.3,3.11,-5.61,13.3,7.01,8.37,18.5,-11.7
CC(C)Cc1noc(CN(C)C(=O)C2COc3ccccc3C2)n1 (stereo unspecified),-3.93,5.2,-1.17,6.48,-0.0983,-27.6,14.3,-9.36,-1.07,13.6,0.431
O=C(c1cscn1)N1C[C@@H]2[C@@H](C1)OCC(=O)N2CC1CCCC1,-1.51,-54.5,1.15,6.36,-5.01,-8.28,16.5,0.71,-87.1,-147,-3.29
CC(C)c1n[nH]c(C2CN(C(=O)c3csnn3)CCO2)n1 (stereo unspecified),-2.56,-7.89,-6.16,6.92,4.58,1.08,0.592,-2.95,3.45,6.17,-3.21
Cc1ccc(C2(CN3CCCC3)CCNCC2)nc1,-3.03,8.11,-4.02,3.83,2.32,-2.86,11.6,-11.7,10.1,9.76,-0.82
COc1ccc(CCN2CCCC(Cn3nc(C)nc3C)C2)cc1 (stereo unspecified),-1.76,-11.4,-0.842,1.01,2.77,-2.8,8.58,-4.76,8.33,10.1,-19.5
